Over roughly 68,000 sequences, “fluorescence intensity (a.u.)” has its median near 9,100; the highest 2% begin near 16,000. Only a selection was taken, and the highest values are over-represented in it overall.
biological target: OsWRKY34 (Oryza sativa, UniProt Q0JBA9 1-250); experiment: protein-binding microarray (RPBM); PBS, 2% BSA, 51.3 ng/ul salmon testes DNA, 50 uM zinc acetate, 200 nM TF, 25 C, 1 h; high values mean tight binding; conditions: protein: recombinant; tags: N-terminal polyhistidine and DsRed monomer fusion (pET32a); label: CyDye5-dUTP incorporated in the synthesized complementary strand; 3' TTTTT single-stranded linker to array surface; dsDNA, one strand shown
Sequence (Q0JBA9 entry or part of it): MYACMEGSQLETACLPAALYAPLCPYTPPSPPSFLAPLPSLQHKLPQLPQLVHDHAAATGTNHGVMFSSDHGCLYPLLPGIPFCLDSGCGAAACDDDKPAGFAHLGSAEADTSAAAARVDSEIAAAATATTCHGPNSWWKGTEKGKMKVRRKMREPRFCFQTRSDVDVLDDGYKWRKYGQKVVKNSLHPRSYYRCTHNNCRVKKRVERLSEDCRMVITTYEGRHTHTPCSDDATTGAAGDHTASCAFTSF
Summary of the method: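 Binding signal here means per-feature fluorescence intensity in arbitrary units. The values were read on an Axon 4000B scanner after a custom Agilent array, double-stranded by primer extension with Cy5-dUTP, was incubated with 200 nM protein at 25 °C for 1 h in PBS with 2% BSA, salmon testes DNA and 50 µM zinc acetate, then washed. The proteins were transcription factors with an N-terminal polyhistidine tag and DsRed, expressed in E. coli BL21-CodonPlus and purified on Ni–NTA.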

Row | Sequence | binding signal
1 | CCAGCCCACTGATTCCTCACCGAATTTTTTCATTTTTTTTCGGAGTCACCTAGTGCAG | 9700 fluorescence intensity (a.u.)
2 | AAGTGCTCGATCGGGAGCGGTGGTGGTGGTGGGGAGAGAGCGGAGTCACCTAGTGCAG | 11300 fluorescence intensity (a.u.)
3 | ATTGGGTTCTTGGAGCTGTTGGATTGGGTTTTTTTGGGAGCGGAGTCACCTAGTGCAG | 9180 fluorescence intensity (a.u.)
4 | TGTGTGTATGCGTTTATAGGAGTAACTGTGTGTGCGTTTACGGAGTCACCTAGTGCAG | 8150 fluorescence intensity (a.u.)
5 | CCGTTGGCTTTTTTAAACATGTTTGACCGTTTATTTTATTCGGAGTCACCTAGTGCAG | 14100 fluorescence intensity (a.u.)
6 | TACTCCCTCTGTTTTTTAATAGATGACGCCGTTGACTTTTCGGAGTCACCTAGTGCAG | 17100 fluorescence intensity (a.u.)
7 | CAGCAGATTGCCCATCTCTCGTTGTACTGCCAATCTCTCCCGGAGTCACCTAGTGCAG | 9530 fluorescence intensity (a.u.)
8 | CGTCTCCGCCGCTGCTTGAATCTGCCGCCACCATCACCGCCGGAGTCACCTAGTGCAG | 8910 fluorescence intensity (a.u.)
9 | CGTTGACTTTTTATCAAATGTTTGACCGTTCGTCTTATTTCGGAGTCACCTAGTGCAG | 28900 fluorescence intensity (a.u.)
10 | GGGTGTTTTCAGACGGAGAGAGGCGGCGGCGGCGGCGGGGCGGAGTCACCTAGTGCAG | 18500 fluorescence intensity (a.u.)
11 | ATATACACATTCTCCCATTGCTATATTATCTGTATTCTGACGGAGTCACCTAGTGCAG | 13400 fluorescence intensity (a.u.)
12 | CATTTTATTGTGAACTTTTTCCTTTTAAACTCGATGTTTACGGAGTCACCTAGTGCAG | 10700 fluorescence intensity (a.u.)
13 | AGGTAGTCAAGGTGGACTTATTCCTTTTGTTTCTTCCATTCGGAGTCACCTAGTGCAG | 8900 fluorescence intensity (a.u.)
14 | AAACCCTAGCTCCGGATTCTTCTCCTCTCCTCCTTTCTTCCGGAGTCACCTAGTGCAG | 8070 fluorescence intensity (a.u.)
15 | ATTTTCGTGTTATTTTTGGTTCTGGTTGATTGATCGATTTCGGAGTCACCTAGTGCAG | 12900 fluorescence intensity (a.u.)
16 | GAGGGGTTTCATTGTTATTTTTGGGTAATCCAAATTTACACGGAGTCACCTAGTGCAG | 16300 fluorescence intensity (a.u.)
17 | CATCCCAATTTTCTGGCCACACTTGCATCCCTCTGCCGCCCGGAGTCACCTAGTGCAG | 10800 fluorescence intensity (a.u.)
18 | CGTTTCAAAATATTTAACACCGTTGACTTTTTAGTACGTGCGGAGTCACCTAGTGCAG | 31100 fluorescence intensity (a.u.)
19 | TACCTCCGTTTTCTAATAGATGACGCCGTTGACTTTTTCTCGGAGTCACCTAGTGCAG | 20700 fluorescence intensity (a.u.)
20 | AAGTAAGATGCCACACACCATAGTCTGCTTCACTGTCAACCGGAGTCACCTAGTGCAG | 9080 fluorescence intensity (a.u.)
21 | ACTTTTTTTGGTGACTATGTGTTTCCCTGTGGTGGGCTTCCGGAGTCACCTAGTGCAG | 12000 fluorescence intensity (a.u.)
22 | GGCGAAGTGGTGGGTGCGTTGGGGCGAGGCGGAGCGGTGGCGGAGTCACCTAGTGCAG | 8050 fluorescence intensity (a.u.)
23 | GTTGACTTTTTTTCACATGTTTGACCATTCATCTTATTCACGGAGTCACCTAGTGCAG | 13400 fluorescence intensity (a.u.)
24 | TACTACACTATTAATATATGGTCCAACCTGTCATACACACCGGAGTCACCTAGTGCAG | 10700 fluorescence intensity (a.u.)
25 | CACCTTGACTCAGCGTGGTTGACTCTAGTCAACTTGTCACCGGAGTCACCTAGTGCAG | 10400 fluorescence intensity (a.u.)
26 | CAGATTGTTTTCCATGATTCTTAGCCTCTCTGATGTTTGACGGAGTCACCTAGTGCAG | 9640 fluorescence intensity (a.u.)
27 | CGCCGTTGACTTTTTCTCATATGTTTGACCATTCATCTTACGGAGTCACCTAGTGCAG | 38900 fluorescence intensity (a.u.)

Row | Sequence | binding signal
28 | GATGCATTTTTGTCTGGGCGTTGTCCTTGTGGAAGCATCTCGGAGTCACCTAGTGCAG | 10000 fluorescence intensity (a.u.)
29 | TGTTGTGTGTTAGTTGTGGTGGTAGCATTTTTTCCTGGTACGGAGTCACCTAGTGCAG | 13000 fluorescence intensity (a.u.)
30 | GTGGTGGGTGGTGGCCGCGCTGCTGCGCGGTGGGTCGCATCGGAGTCACCTAGTGCAG | 11400 fluorescence intensity (a.u.)
31 | AGGGGAGGTAGGTAAGAAGATTGAACAGTGGAGGGTTGTACGGAGTCACCTAGTGCAG | 9840 fluorescence intensity (a.u.)
32 | CTCGTCACTCGTCTCGTCTCGCACAGTCGCAGCTGCTGCGCGGAGTCACCTAGTGCAG | 8390 fluorescence intensity (a.u.)
33 | GGCCGAGCAGGTCTCCCGCGCCTTCGACATCCCTCTGCCACGGAGTCACCTAGTGCAG | 8600 fluorescence intensity (a.u.)
34 | CCTGTTGCTGCTCTGTGCCTCTGCTCTGCTCCTTGACTTCCGGAGTCACCTAGTGCAG | 11300 fluorescence intensity (a.u.)
35 | GCCGAGGGCGCCGCCGGCGTCGTCCGAGCTGTGCCGCGCGCGGAGTCACCTAGTGCAG | 8640 fluorescence intensity (a.u.)
36 | GATCGTGGGAGGGAGGATTGGCCGGTTGTACTACAGTTGACGGAGTCACCTAGTGCAG | 8660 fluorescence intensity (a.u.)
37 | AATCCCAAGCTAGGTGTTGACCATGGGTCAACAATCTCCCCGGAGTCACCTAGTGCAG | 9470 fluorescence intensity (a.u.)
38 | GGAGTGTTTCTGTTGTTGCATGTGATGAGTGCATTATCATCGGAGTCACCTAGTGCAG | 11000 fluorescence intensity (a.u.)
39 | GACTTTTTAACACATGTTTGACCGTTCGTCTTATTCAAAACGGAGTCACCTAGTGCAG | 10900 fluorescence intensity (a.u.)
40 | CGGGGAGGAGGGAGGAATAAATACGTCCTAGTCGATCAGCCGGAGTCACCTAGTGCAG | 8150 fluorescence intensity (a.u.)
41 | GCACATGTTTGACCATTCATCTTATAAGAAAAAACTTTTGCGGAGTCACCTAGTGCAG | 8090 fluorescence intensity (a.u.)
42 | AAATTATAACGAGGGGTGAGGGGCTAAGAACCTATTTTCGCGGAGTCACCTAGTGCAG | 9700 fluorescence intensity (a.u.)
43 | GCCCGTCTTCGTCCAGTTCCTGATCAGGTATGGTCCTTCTCGGAGTCACCTAGTGCAG | 8060 fluorescence intensity (a.u.)
44 | ATCCAAGCCGTCCATCTTCACCCGTCACTGTCACTCGCCACGGAGTCACCTAGTGCAG | 16900 fluorescence intensity (a.u.)
45 | ACTCCATATCGCTTCGCGATTTTTTGTTGACCAAATCAATCGGAGTCACCTAGTGCAG | 9610 fluorescence intensity (a.u.)
46 | ACTGTCTCGTATTCTATTCCTCATTCCTTCTCTTTTTTTCCGGAGTCACCTAGTGCAG | 19600 fluorescence intensity (a.u.)
47 | TTTTTTTCTCTTTCTTTTTTCTTTTCTTCGTTTTCTTTCACGGAGTCACCTAGTGCAG | 9230 fluorescence intensity (a.u.)
48 | TCCAATCTGTGCTGCCTTTATATTAGTTCCACCAAGAAGACGGAGTCACCTAGTGCAG | 9380 fluorescence intensity (a.u.)
49 | TAGATGAAATGGGTTGGGTTGATTTGGGTTGAAATATGATCGGAGTCACCTAGTGCAG | 21800 fluorescence intensity (a.u.)
50 | CCTCCGTTTCAAAATATTTGACACCGTTGACTTTTTAGTACGGAGTCACCTAGTGCAG | 14100 fluorescence intensity (a.u.)
51 | AATCTGTGGCGATAACCTGTATGCTCACACACTTGCCTCTCGGAGTCACCTAGTGCAG | 8610 fluorescence intensity (a.u.)
52 | GCAGCATCACTCCATGTTCTCTCTTCCTACTCTCCATACTCGGAGTCACCTAGTGCAG | 16800 fluorescence intensity (a.u.)
53 | CTGCACATGATTTCAATCTACTATGGACATTCTCACTCTCCGGAGTCACCTAGTGCAG | 12100 fluorescence intensity (a.u.)
54 | TGTTGACTTTTTAAAACATGTTTGACCGTTCATATTATTCCGGAGTCACCTAGTGCAG | 15700 fluorescence intensity (a.u.)

From paper PMC7819943, “Rice protein-binding microarrays: a tool to detect cis-acting elements near promoter regions in rice”
